Screen size: about 400,000 compounds; about 2,100 (0.53%) were called active. About 14% were inconclusive and are not listed. How the calls were made is not given here. Only a selection was taken, and actives are over-represented in it overall.
target: Ataxin-2 (Homo sapiens) (UniProt Q99700); assay: qHTS for Inhibitors of ATXN expression.; type: functional
Sequence (Q99700 whole entry): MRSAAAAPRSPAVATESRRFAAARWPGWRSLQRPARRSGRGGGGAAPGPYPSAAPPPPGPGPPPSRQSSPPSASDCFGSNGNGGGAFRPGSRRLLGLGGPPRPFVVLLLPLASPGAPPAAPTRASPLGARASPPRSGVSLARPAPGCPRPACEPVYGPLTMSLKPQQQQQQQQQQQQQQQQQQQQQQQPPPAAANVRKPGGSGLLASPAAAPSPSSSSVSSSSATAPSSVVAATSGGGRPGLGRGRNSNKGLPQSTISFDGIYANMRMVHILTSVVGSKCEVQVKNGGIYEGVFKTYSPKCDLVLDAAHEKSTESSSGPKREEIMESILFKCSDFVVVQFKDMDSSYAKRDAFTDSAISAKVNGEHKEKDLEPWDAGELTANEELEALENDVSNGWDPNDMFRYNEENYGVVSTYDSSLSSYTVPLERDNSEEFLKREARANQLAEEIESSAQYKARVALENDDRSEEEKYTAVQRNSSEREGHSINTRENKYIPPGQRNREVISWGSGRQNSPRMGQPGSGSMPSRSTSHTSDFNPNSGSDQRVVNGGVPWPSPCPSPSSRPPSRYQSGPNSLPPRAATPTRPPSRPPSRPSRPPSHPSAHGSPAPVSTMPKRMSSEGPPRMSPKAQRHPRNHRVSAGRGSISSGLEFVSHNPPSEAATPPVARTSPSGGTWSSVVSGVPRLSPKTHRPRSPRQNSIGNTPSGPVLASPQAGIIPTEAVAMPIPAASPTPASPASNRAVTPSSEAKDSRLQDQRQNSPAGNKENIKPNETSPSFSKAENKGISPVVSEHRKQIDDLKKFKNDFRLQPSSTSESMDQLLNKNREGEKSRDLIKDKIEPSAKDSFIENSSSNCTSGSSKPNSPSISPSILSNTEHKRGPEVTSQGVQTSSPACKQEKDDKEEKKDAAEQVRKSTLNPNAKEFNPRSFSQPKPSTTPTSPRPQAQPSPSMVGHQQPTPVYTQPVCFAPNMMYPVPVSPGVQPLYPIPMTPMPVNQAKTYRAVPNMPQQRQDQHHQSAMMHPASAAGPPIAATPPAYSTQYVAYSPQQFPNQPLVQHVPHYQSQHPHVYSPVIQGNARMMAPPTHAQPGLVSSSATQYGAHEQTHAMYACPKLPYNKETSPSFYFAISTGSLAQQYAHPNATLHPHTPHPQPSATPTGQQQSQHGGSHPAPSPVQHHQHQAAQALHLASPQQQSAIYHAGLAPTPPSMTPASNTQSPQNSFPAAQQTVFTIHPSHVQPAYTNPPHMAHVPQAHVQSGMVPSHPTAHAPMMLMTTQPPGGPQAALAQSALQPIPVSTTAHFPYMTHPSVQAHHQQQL

SMILES | Potency
CCOC(=O)c1ccc(NC(=O)CC2C(=O)N(c3ccccc3)C(=O)N2Cc2ccc(C)cc2)cc1 (stereo unspecified) | 22.4 µM (active)
CN1CCC(NCCC(c2ccc(F)cc2)c2ccc(Cl)cc2)CC1 (stereo unspecified) | 25.1 µM (active)
O=C(COC(=O)Cn1cnc2ccccc2c1=O)NCc1ccccc1Cl | inactive
CNc1c2cccc(C)c2nc2c(C(=O)NCCN(C)C)cccc12 | 0.794 µM (active)
CCOC(=O)/C(=C\c1ccccc1)C(=O)CCN1CCOCC1 | 42.3 µM (active)
Cc1ccc(S(=O)(=O)NCc2c(-c3ccccc3)noc2C)cc1 | inactive
CN1Cc2c(N3CCOCC3)nc3sc(C(=O)c4ccc(Br)cc4)c(N)c3c2CC1(C)C | inactive
N#Cc1c(-c2ccccc2F)cc(C2CC2)nc1SCC(=O)c1cccs1 | inactive
Cc1ccc2nc(O)c(C3C(C#N)=C(N)Oc4c3ccc3cccnc43)cc2c1 (stereo unspecified) | 22.4 µM (active)
CCOc1ccc(-n2c(C)cc(/C=N/NC(=O)C(N)=O)c2C)cc1 | inactive
Cc1cccc(C)c1NC(=O)CN(C)C(=O)c1cccc(NS(=O)(=O)c2ccccc2)c1 | inactive
CCN(CCn1cccn1)C(=O)CC1C(=O)NCCN1Cc1ccc(F)cc1 (stereo unspecified) | inactive
C=C1C(=O)c2sccc2C(c2ccc(OC)c(OC)c2)C1COC(C)=O (stereo unspecified) | 5.97 µM (active)
CCCCCC(=O)NNC1=NCC(Cc2ccccc2)S1 (stereo unspecified) | inactive
COc1cc(O)c(C(=O)/C=C/c2ccccc2)c(OC)c1 | 35.5 µM (active)
Cc1nc(COc2ccccc2Cl)sc1-c1ccnc(N)n1 | inactive
O=C(CN(c1cccc(C(F)(F)F)c1)S(=O)(=O)c1ccc(Cl)c([N+](=O)[O-])c1)NCc1ccccc1Cl | 39.8 µM (active)
CCc1ccc(C2=CC(c3cccc(Br)c3)n3nnnc3N2)cc1 (stereo unspecified) | inactive
CC(C)OC(=O)CC(=O)CSc1nc2c(c(-c3cccs3)c1C#N)CCC2 | inactive
Cc1ccccc1OCC(=O)N(Cc1ccco1)c1c(N)n(Cc2ccccc2)c(=O)[nH]c1=O | inactive
CCCCNc1c(-c2ccc(SC(C)CC)cc2)nc2cnccn12 (stereo unspecified) | inactive

SMILES | Potency
COCCNc1nc2c(-c3cccc(C(F)(F)F)c3)nnn2c2ccccc12 | inactive
COCCNc1nc(NCc2ccc(NC(C)=O)cc2)c2sc(-c3ccccc3)cc2n1 | 31.6 µM (active)
COc1cc(/C=C(\C#N)c2nc3ccccc3n2C)cc(OC)c1O | inactive
O=C(c1ccccn1)N(c1ccccc1)C1(C(=O)NC2CCCCC2)CCCCC1 | inactive
CCOC(=O)C1=NOC2(C1)C(=O)Nc1ccc(OC(F)(F)F)cc12 (stereo unspecified) | 39.8 µM (active)
CC(C)c1ccc(C2=CC(c3ccc(C(C)C)cc3)n3nnnc3N2)cc1 (stereo unspecified) | inactive
OC(C#CCN1CCCC1)(c1ccccc1)c1cccnc1 (stereo unspecified) | inactive
CCOC(=O)c1ccc(N2C(=O)c3[nH]nc(-c4ccccc4)c3C2c2ccc(CC)cc2)cc1 (stereo unspecified) | 39.8 µM (active)
Cc1ccc(S(=O)(=O)N(Cc2ccccc2)c2ccccc2C(=O)N2CCCCC2)cc1 | 31.6 µM (active)
COc1cccc2c1cc1c(=O)n(CC(=O)NCCCN3CCN(C)CC3)nc(C)n12 | inactive
Cc1cc2nc(/C=C/c3nc4cc(C)c(C)cc4[nH]3)[nH]c2cc1C | inactive
N#Cc1c(N)n(CCCN2CCOCC2)c2nc3ccccc3nc12 | inactive
CC(=O)Oc1c(Cl)cc(Cl)cc1/C=C/c1ccc2ccccc2n1 | inactive
COc1ccc2cc(/C=N/NC(=O)CN(c3ccccc3C)S(=O)(=O)c3ccccc3)c(Cl)nc2c1 | inactive
N=C1c2c(cc(O)n3c2nc2ccccc23)CN1CCN1CCOCC1 | inactive
CC(C)(C)OC[C@H](NC(=O)c1[nH]cnc1C(=O)Nc1ccccc1F)C(=O)OC(C)(C)C | 35.5 µM (active)
CS(=O)(=O)c1nc(-c2ccc(Br)cc2)cc(-c2ccccc2)c1C#N | 28.2 µM (active)
CCOc1ncccc1C(=O)NC(C)CCc1ccccc1 (stereo unspecified) | inactive
C/C(CC1CC2=C(CC1(C)C)C(C)(C)CCC2)=N\NC(N)=S (stereo unspecified) | 35.5 µM (active)
COc1ccc(-c2ccc3c(N)c(C(=O)Nc4cc(F)ccc4C)sc3n2)cc1 | inactive
Cc1ccc2nc3c(cc(C(=O)NCC4CCCO4)c(=N)n3C(C)C)c(=O)n2c1 (stereo unspecified) | inactive

SMILES | Potency
CCCn1c(=N)c(C#N)cc2c(=O)n3ccccc3nc21 | inactive
OC[C@@H]1[C@@H](c2ccc(Cl)cc2)C(c2cccc(Cl)c2)=NN1c1ccccc1 | inactive
CCNC(=O)c1cc2c(=O)n3cccc(C)c3nc2n(CCc2ccccc2)c1=N | inactive
CN1CCN(c2ccc(-c3cc(NC=O)c4ncc(-c5ccc(F)c(Cl)c5)n4c3)cc2)CC1 | inactive
CCCCCCSc1cc(-c2nc3cnccn3c2NCCCC)ccc1OC | inactive
COc1cccc2c1C(=O)c1c(O)c3c(c(O)c1C2=O)CC(O)(C(=O)CO)CC3OC1CC(N(C)C)C(O)C(C)O1 (stereo unspecified) | 1.19 µM (active)
Cc1ccc(S(=O)(=O)Nc2cccc(N(C)S(C)(=O)=O)c2)cc1[N+](=O)[O-] | inactive
CCN1CCN(Cc2c(O)ccc3c2O/C(=C\c2ccccc2)C3=O)CC1 | inactive
N#Cc1c(N)n(CCOC(=O)c2ccc(Cl)cc2)c2nc3ccccc3nc12 | inactive
O=C(Cc1ccc(Cl)cc1)Nc1ccc(-c2nnc(-c3ccco3)o2)cc1 | 39.8 µM (active)
Cc1cc(C)n(-c2nnc(Cl)c3ccccc23)n1 | 39.8 µM (active)
CCN(CC)c1cc(C)c2cc(NC(=O)/C=C/c3ccccc3Cl)ccc2n1 | 28.2 µM (active)
CCOc1ccc(CN(C)C(=O)CCl)cc1 | 12.6 µM (active)
COc1ccc(-c2nnc(C3CCN(S(=O)(=O)c4ccccc4)CC3)o2)cc1 | 26.7 µM (active)
C[C@@H]1CN([C@@H](C)CO)S(=O)(=O)c2ccc(Br)cc2O[C@H]1CN(C)C(=O)Nc1ccc(C(F)(F)F)cc1 | 35.5 µM (active)
CCCCc1cc(=O)oc2c(CN(C)C)c(O)ccc12 | inactive
CN(C)CCCN1C(=O)c2cccc3c(Br)ccc(c23)C1=O | inactive
Cc1ccc(C2=CC(c3ccc(Cl)cc3)n3nc(-c4ccc(C)cc4)nc3N2)cc1 (stereo unspecified) | inactive
COc1cc(OC)c2cc(C(=O)N/N=C/c3ccccc3O)[nH]c2c1 | inactive

Source: ChEMBL document CHEMBL1201862, “PubChem BioAssay data set” (2004)
